Measurements reported in ChEMBL document CHEMBL1157539, “Thousands of chemical starting points for antimalarial lead identification” (Nature, 2010).

Each molecule was assayed on Plasmodium falciparum (assay: GSK_TCMDC: Inhibition of Plasmodium falciparum 3D7 in whole red blood cells, using parasite LDH activity as an index of growth. Test compounds present at 2uM).
Assay type: functional

Inhibition, 99%:
Cc1ccc(C(=O)Nc2cccc(-c3ccc(N4CCN(C)CC4)nn3)c2)cc1[N+](=O)[O-]
COc1cc(Nc2ccnc3ccc(C(F)(F)F)cc23)ccc1OCCCc1ccccc1
C[C@H](Cc1ccc(OCCCCCCOc2ccc(C[C@@H](C)NC[C@H](O)c3cccc(Cl)c3)cc2)cc1)NC[C@H](O)c1cccc(Cl)c1.Cl
CN(C)CCCNc1ncnc2c1[nH]c1ccc(Cl)cc12
CN1CCN(CC(=O)Nc2ccc(-c3csc(-c4nc5ccccc5[nH]4)c3)cc2)CC1

Inhibition, 98%:
CS(=O)(=O)Cc1ccc(Nc2nccc(-c3c(-c4cccc(NC(=O)C5CCCCC5)c4)nn4ncccc34)n2)cc1
FC(F)(F)c1ccc(NC(=S)N2CCC(CCN3CCC(c4c[nH]c5ccccc45)CC3)CC2)cc1
COc1ccc(C(=O)CCC(=O)N(CCSC(C)(C)C)Cc2ccc(-c3ccc(CNCCc4ccc(S(C)(=O)=O)cc4)cn3)cc2)cc1F.O=C(O)C(F)(F)F
COc1ccc(NC(=O)[C@H](Cc2ccccc2)Nc2cc(C)nc(NCCc3cccnc3)n2)cc1.O=C(O)C(F)(F)F
CCCC(N)C(=O)NC1CCN(c2c(F)c(N)c3c(=O)c(C(=O)O)cn4c3c2Oc2ccccc2-4)C1.Cl (stereo not given)

Inhibition, 89%:
CC(C)N1CCN(c2ccc(OCCCCN3CCN(c4cccc(Cl)c4Cl)CC3)cc2Cl)CC1.Cl

Inhibition, 94%:
COc1ccc(Cc2nc3c(n2C(C)=O)SC(c2ccc(Cl)c(Cl)c2)=NN3C(C)=O)cc1

Inhibition, 83%:
Cc1ccc(-c2nnc(Nc3ccc(CC(N)=O)cc3)c3ccccc23)cc1S(=O)(=O)NCC1CCCO1 (stereo not given)

Inhibition, 96%:
CN(C)CC(=O)N(Cc1ccc(Cl)c(Cl)c1)Cc1csc(-c2ccc(CNCc3ccccc3)cc2)n1.O=C(O)C(F)(F)F
Nc1nccc2ccc(-c3ccncc3)cc12
O=[N+]([O-])c1cccc(/C=N/Nc2ccnc3ccc(C(F)(F)F)cc23)c1
CC(C)NCc1ccc(-c2ccc(CN3CCCC(c4ccccc4)C3)cc2)c(C(=O)NC2Cc3ccccc3C2)c1.O=C(O)C(F)(F)F (stereo not given)

Inhibition, 91%:
O=C1SC(=Cc2ccc(O)c(O)c2)C(=O)N1c1ccccc1

Inhibition, 93%:
CC1(C)N=C(N)N=C(N)N1O.Cl
O=C(NCCN1CCCCC1)c1ccc(CNC(=O)c2ccc(O)c(-c3ccc(Cl)c(Cl)c3)c2)cc1
CC(C)Nc1cc(C(=O)N[C@@H](Cc2ccccc2)[C@H](O)CNCc2cccc(C(F)(F)F)c2)c(F)c(N2CCCCS2(=O)=O)c1.O=CO

Inhibition, 97%:
CCCCCCCCCCNCC(O)c1ccc(O)c(C(=O)OC)c1 (stereo not given)
O=C([C@H]1CCCCN1c1ccc([N+](=O)[O-])c2ccccc12)N1CCN(c2ncccn2)CC1
COc1ccc(Cn2c(=O)[nH]c3cc(C(=O)NC4CCN(Cc5ccccc5)CC4)ccc3c2=O)cc1
CCc1cccc2c(C#N)cn(CC(=O)Nc3ccc(OC)cc3)c12
CCCCCCNC(=N)c1ccc(OCCCCCOc2ccc(C(=N)NCCCCCC)cc2)cc1.Cl
O=C(O)C1CC(=O)N(c2ccc(Cl)cc2)C1 (stereo not given)

Inhibition, 85%:
CC(C)(C)c1ccc(NC(=O)c2cccc(CN3CCCN(Cc4cccc(Cl)c4)CC3)c2)cc1.O=C(O)C(F)(F)F

Inhibition, 92%:
COc1ccccc1N1CCN(C(C(=O)NCc2ccc(C)cc2)c2ccc(C)cc2)CC1 (stereo not given)

Inhibition, 100%:
CC(C)c1ccc2oc(-c3ccc(NC(=O)c4ccc([N+](=O)[O-])o4)cc3)nc2c1
O=C(Cc1c[nH]cn1)Nc1cccc(-c2ccc(-c3nc4cc(C(F)(F)F)ccc4[nH]3)cc2)c1
O=C(N[C@@H](Cc1ccccc1)CN1CCC(Oc2ccc(F)cc2)CC1)c1ccc(OCCCN2CCCCC2)cc1.O=C(O)C(F)(F)F
Cc1cccc2nc(-c3ccc(-c4cccc(CN5CCN(CCN6CCOCC6)CC5)c4)s3)[nH]c12.O=C(O)C(F)(F)F
Cl.Cn1c(=N)n(CC(=O)N2CCc3ccc(Cl)cc3C2Cc2ccc(Cl)c(Cl)c2)c2ccccc21 (stereo not given)
Nc1ncc(-c2cccc(F)c2)cc1-c1nc2cc(F)ccc2[nH]1.O=C(O)C(F)(F)F
COc1ccc2nc3cc(Cl)ccc3c(NCc3ccccc3)c2c1.Cl
O=C(Nc1ccc(Cl)cc1)Nc1cccc(-c2ccc(-c3nc4cc(F)ccc4[nH]3)cc2)c1
Oc1ccc(CN2CCC(N3CCN(CCc4ccccc4)CC3)C(O)C2)cc1Cl (stereo not given)
Cl.N#Cc1ccc2c(c1)CCN(CCC1CCC(NC(=O)c3cc4cccc([N+](=O)[O-])c4[nH]3)CC1)C2 (stereo not given)
NCCCNc1ccc(-c2ccc(NC(=O)Nc3cc(C(F)(F)F)ccc3F)cc2)cn1.O=C(O)C(F)(F)F
